In PubChem BioAssay (NCI):
Several values for one entry are separate records, joined by “and”; a condition that tells them apart may be missing. Identical values can stand only once. This is part of a sample that, as a whole, favours compounds with a hit. Of some 83,000 tested, about 20% had one in any assay.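 Growth was measured after 48 h exposure to one concentration of compound in 96-well plates. Values under 10 count as active.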 Unmarked numbers belong to inactive results. Activity calls are given as the source filed them.

System: MDA-MB-468 breast
Test: NCI-60 one-dose screen, 48 h (100 = growth as untreated, 0 = no growth, -100 = all killed)
Settings: 10 µM unless noted

Row | Compound | growth
1 | O=C1C=CC2(NN=C(c3ccccc3)N2c2ccccc2)c2cccc(O)c21 (stereo not given) | 36.2%
2 | CC1(C)/C(=C\CO)C2CCC1C2 (stereo not given) | 101%
3 | O=C(NC(CSSCC(NC(=O)OCc1ccccc1)C(=O)O)C(=O)O)OCc1ccccc1 (stereo not given) | 84.5% and 102%
4 | O=C1/C(=C/c2cn(-c3ccccc3)nc2-c2ccccc2)SC(=S)N1CCc1ccccc1 | 103%
5 | CCOC(=O)c1ccc(NC(=O)NC2=NCCS2)cc1 | 29.6%
6 | CCCCCCCCCCCCCCCCCC1=NCCN1C(=O)OCCO | -67.1% (active)
7 | O=C(CNc1ccc2c(c1)C(=O)c1ccccc1C2=O)Nc1ccc2c(c1)C(=O)c1ccccc1C2=O | -87.4% (active)
8 | CCc1ccc(-c2ccc(NC3CCCCCC3)nn2)cc1S(N)(=O)=O | 102%
9 | Oc1ccc(Cl)cc1CNc1nc2ccccc2[nH]1 | 102%
10 | COc1cc(C(=O)n2nc(N3CCN(C)CC3)c3cc(N)ccc32)cc(OC)c1OC | 0.604% (active)
11 | CC(C)(C)OC(=O)N1CCc2c(sc3ncnc(N/N=C/c4cccc(Br)c4)c23)C1 | 52.2%
12 | CCCCCCC(C)CC1=C(O)c2ccccc2C(=O)C1=O (stereo not given) | 1.43% (active)
13 | COc1cc(CSc2nc3ccc(Cl)cc3c(=O)n2-c2ccccc2)cc(OC)c1OC | 57.4%
14 | C=C(CBr)[C@@H]1CC[C@]2(COC(C)=O)CC[C@]3(C)[C@H](CC[C@@H]4[C@@]5(C)CCCNC(C)(C)[C@@H]5CC[C@]43C)[C@@H]12 | 25.1%
15 | COc1ccc(/C=C/C(c2cc(OC)c(OC)c(OC)c2)n2ccnc2)cc1O (stereo not given) | 40.6%
16 | CCN(CC)c1ccc(N=O)cc1 | 23.7%
17 | CC1OC(O[C@@H]2C(O)C(CO)OC(O[C@H]3COC(O[C@H]4CC[C@]5(C)[C@H]6CC[C@]78OC[C@@]9(CC[C@](C)(C=O)C[C@H]97)[C@H](O)C[C@@]8(C)[C@]6(C)CC[C@H]5C4(C)C)[C@@H](OC4OC(CO)[C@@H](O)[C@@H](O)[C@@H]4O)[C@@H]3O)[C@H]2OC2OC[C@@H](O)[C@@H](O)[C@@H]2O)[C@@H](O)[C@@H](O)[C@H]1O (stereo not given in full) | 34.5%
18 | O=C(NCCNc1nccc(Nc2ccc(S(=O)(=O)Nc3ccccn3)cc2)n1)c1cccc([N+](=O)[O-])c1 | 105%
19 | C#C[C@]1(O)CC[C@H]2[C@@H]3CC=C4c5sc(-c6cccc(O)c6)nc5CC[C@]4(C)[C@H]3CC[C@@]21C | 1.79% (active)
20 | CCCCCCCCCCCCCCCCCCOc1ccccc1CC(=O)OCC[N+]1(C)CCCC1 | -23.8% (active)

Row | Compound | growth
21 | COc1cc(NC(=O)C2=C(C)NC(C)=C(C(=O)Nc3cc(OC)c(Cl)cc3OC)C2c2cccc([N+](=O)[O-])c2)c(OC)cc1Cl | -11.7% (active)
22 | CCCCn1c(=O)[nH]c(N)c(C(c2ccc(F)cc2)c2c(N)[nH]c(=O)n(CCCC)c2=O)c1=O | 51.2%
23 | c1cc[n+](C2c3ccccc3C([n+]3ccccc3)c3ccccc32)cc1 (stereo not given) | -37.4% (active)
24 | CN(C)CCNc1nc2ccccc2c2c(=O)c3ccccc3sc12 | -23.6% (active)
25 | N#CC1=C(N)n2nc(-c3ccncc3)nc2NC1c1cccc2ccccc12 (stereo not given) | 76.1%
26 | CC1(C)Oc2cc3oc(=O)ccc3cc2C[C@@H]1OCCOS(=O)(=O)c1ccc(C#N)cc1 | 90.6%
27 | CCC(=O)NC1=C(Cl)C(=O)C(NC(=O)CC)=C(Cl)C1=O | -69.8% (active)
28 | COc1nc2ccccc2s1 | 113%
29 | Cc1c(C(=O)Nc2nc(-c3ccccc3)cs2)nnn1-c1ccccc1Br | -1.78% [50 µM] (active)
30 | CN(C)Cc1cc(C(C)(C)C)cc(Br)c1O | 90.2%
31 | CN(C)C(C(N)=O)c1ccc(Cl)cc1 (stereo not given) | 99.2%
32 | C=C1CC[C@@H]2[C@](C)(COC(C)=O)[C@H](OC(C)=O)CC[C@@]2(C)[C@@H]1CC(NCc1ccccc1)C1=CCOC1=O (stereo not given in full) | 22.9%
33 | CCNCCNc1cc(-c2ccc(C(F)(F)F)cc2)c(C#N)c2nc3ccccc3n12 | -73.6% (active)
34 | Cc1cc2nc(-c3c(N)ncc(C#N)c3-c3ccc(Cl)cc3)[nH]c2cc1C | 66%
35 | c1ccc2cc3c(Nc4ccc(N5CCOCC5)cc4)ccnc3cc2c1 | 87.9%
36 | Cc1ccc(CNS(=O)(=O)/N=C2\NC(=O)NC2=C(Cl)Cl)cc1 | 1.67% (active)
37 | CCCOS(=O)(=O)c1ccccc1 | 108%
38 | COc1cc(/C=C/C(=O)c2cc(OC)c(OC)c(OC)c2)ccc1OCc1ccccc1 | 21.5%
39 | CS(=O)c1nccc(-c2c(-c3ccc(F)c(OCCc4ccc(F)cc4)c3)nc3sccn23)n1 (stereo not given) | -64.3% (active)
40 | COc1cccc(Cc2cc(-c3ccccc3)nn(CC(=O)c3ccccc3)c2=O)c1 | 90.6%
